The list is not random: actives were taken first. Their share in the collection is about 1.3%.
Akt phos inh: inhibitors of Akt phosphorylation; Neuro2A IGF-stimulated pAkt S473 HTRF, 20 min; active compounds read low; activity change, % for hits at 50 µM; AID 651550; actives 0.32% (n = 360,000); in the data active means activity change below about -80%; inconclusive means mostly about -51% to -80%
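Single-point screen (50 µM final compound) in Neuro2A cells stimulated 20 min with 6 nM IGF at 37 deg C. After lysis, Ser473-phosphorylated Akt read by HTRF (ex 330 nm, em 615/665 nm) as the 665/615 ratio.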
TSHR antag: antagonists of human thyroid stimulating hormone receptor; activity change, negative = inhibition, % at 11.5 µM; P16473; TSHR-expressing cells, TSH-stimulated cAMP HTRF, 2 h; active compounds read low; AID 504810; actives 0.2% (n = 330,000);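 active means activity change below a set negative limit, meaning inhibition stronger than a set level, cut at about -70% in these data; inconclusive means activity change between two set negative limits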
Target sequence (P16473 whole entry, looked up): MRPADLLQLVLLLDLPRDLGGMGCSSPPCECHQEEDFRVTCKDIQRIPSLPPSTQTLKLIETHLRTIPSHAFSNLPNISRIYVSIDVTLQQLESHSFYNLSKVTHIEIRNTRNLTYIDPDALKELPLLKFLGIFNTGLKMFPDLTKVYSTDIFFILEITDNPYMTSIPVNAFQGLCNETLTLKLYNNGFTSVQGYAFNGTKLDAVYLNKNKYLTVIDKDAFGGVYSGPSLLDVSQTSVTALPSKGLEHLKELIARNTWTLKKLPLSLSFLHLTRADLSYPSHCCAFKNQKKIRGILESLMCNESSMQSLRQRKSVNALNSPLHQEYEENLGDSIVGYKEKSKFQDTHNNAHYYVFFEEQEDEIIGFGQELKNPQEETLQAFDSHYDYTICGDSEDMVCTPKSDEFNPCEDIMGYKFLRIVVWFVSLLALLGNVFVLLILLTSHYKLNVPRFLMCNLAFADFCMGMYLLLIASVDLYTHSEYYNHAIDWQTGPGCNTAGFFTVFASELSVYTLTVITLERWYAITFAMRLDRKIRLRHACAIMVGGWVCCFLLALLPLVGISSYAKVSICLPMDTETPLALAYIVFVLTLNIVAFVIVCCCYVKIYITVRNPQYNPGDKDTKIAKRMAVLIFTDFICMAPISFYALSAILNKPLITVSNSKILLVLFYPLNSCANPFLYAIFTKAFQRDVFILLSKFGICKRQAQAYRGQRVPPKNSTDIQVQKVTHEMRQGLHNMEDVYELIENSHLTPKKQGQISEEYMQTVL
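Inhibition of cAMP made by TSHR-expressing cells under TSH stimulation (4nM final, EC80; 2 h, 37 deg C) is quantified with a one-step lysis HTRF kit, anti-cAMP cryptate versus cAMP-d2.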
gsp antag: antagonizes gsp, the McCune-Albright syndrome mutation; gsp-mutant cells, cAMP HTRF, 30 min; Potency, µM (doses to about 76.9 µM), most hits filed as inhibitors; actives 0.4% (n = 340,000); AID 624288; calls by dose curve; cell line not stated here;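 further: intracellular cAMP measured with PDE inhibitor Ro 20-1724 present during compound exposure; nearly all actives have a fitted effect of over 65% in size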
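Cells in G418 medium, seeded 16-24 h, 37C; buffer exchange to DPBS + 1 mM CaCl2, 0.5 mM MgCl2, 0.05% BSA; cpds in DMSO + […] (300 uM stock), 30 min 37C; HTRF cAMP detection.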
RXFP1 agonist: agonists of human relaxin receptor RXFP1 | Q9HBX9 | Potency, µM (titrated, usually from 57.5 µM), most hits filed as activators | AID 2676 | actives 0.3% (n = 370,000) | HEK293T-RXFP1 cAMP TR-FRET, 30 min; response scale: percent of porcine relaxin response, buffer zero; active means well fitted activation curve with a large enough effect; inconclusive means small, poorly fitted or top-dose-only effect; further: nearly all actives have a fitted effect of over 60% in size
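HEK293 cells stably expressing RXFP1, treated 30 min at 37C with compounds plus PDE4 inhibitor Ro 20174; cAMP measured by HTRF TR-FRET. Normalized to buffer and 29 nM porcine relaxin; EC50 by Hill fit.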
RXFP1 antagonist: blocks the human relaxin receptor RXFP1. Q9HBX9. HEK293-RXFP1, relaxin-stimulated cAMP HTRF, 30 min; active compounds read low. activity change, negative = inhibition, % at 57.5 µM. actives 0.59% (n = 350,000);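 active means activity change of -60% or lower, but not beyond a set lower limit; inconclusive means change between -60% and -40%, or beyond the set limit; inactive means change above -40%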
gsp ag: activates gsp, the McCune-Albright syndrome mutation; AID 624287; gsp mutant cells, cAMP HTRF, 30 min; actives 0.13% (n = 340,000); Potency, µM (titrated, usually from 76.9 µM), most hits filed as activators; active means well fitted activation curve with a large enough effect; inconclusive means small, poorly fitted or top-dose-only effect, or another doubt; inactive means no such curve, though single readings can be large or run the other way; cell line not stated here;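 further: phosphodiesterase inhibitor Ro 20-1724 added with compounds to block cAMP breakdown; nearly all actives have a fitted effect of over 60% in size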
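Cells stably selected in G418 were plated at 2000/well, grown 16-24 hr, then given compounds in DMSO with the PDE inhibitor […] (300 uM solution added) for 30 min at 37C; cAMP was read by HTRF.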
Numbers stand for hits; [ ] = remark or other dose.

`O=c1c(Cl)c(Cl)cnn1Cc1nnc(-c2ccccc2Br)o1` gave Akt phos inh inactive, TSHR antag inactive, gsp antag inactive, RXFP1 agonist inactive, RXFP1 antagonist inconclusive and gsp ag inactive.
For C[C@]12CCC(=O)C=C1[C@@H]1C[C@@H]1[C@H]1[C@@H]3[C@@H]4C[C@@H]4[C@@]4(CCC(=O)O4)[C@@]3(C)CC[C@@H]12 the results were RXFP1 antagonist inactive.
Screening COc1ccc(CC(=O)Nc2ccc(-c3nc4ccccc4s3)c(C)c2)cc1OC returned RXFP1 agonist inactive and RXFP1 antagonist inactive.
`O=C(NCCOc1ccccc1)c1ccccc1Cl` gave Akt phos inh inactive, TSHR antag inactive, gsp antag inactive, RXFP1 agonist inactive, RXFP1 antagonist inactive and gsp ag inactive[15.4 µM].
Screening COc1cc(C2C(C#N)=C(N)N(Nc3ccccc3)C3=C2C(=O)CC(C)(C)C3)ccc1OCc1ccccc1 (stereo unspecified) returned Akt phos inh inactive, TSHR antag inactive, gsp antag inactive, RXFP1 agonist inactive, RXFP1 antagonist inactive and gsp ag inactive.
CCCCn1cc(S(=O)(=O)c2cc(C)ccc2C)c(=O)c2cc(F)c(F)cc21 was read as RXFP1 agonist inactive and RXFP1 antagonist inactive.
Screening O=C(O)CC/C(=N\Nc1ccc([N+](=O)[O-])cc1)c1ccccc1 returned Akt phos inh inactive, TSHR antag inactive, gsp antag 32µM, RXFP1 agonist inactive, RXFP1 antagonist inactive and gsp ag inactive[15.4 µM].
`COc1ccc(-c2nc(CN3CCN(c4ncnc5ccccc45)CC3)c(C)o2)c(OC)c1` gave Akt phos inh inactive, TSHR antag inactive, gsp antag 32µM, RXFP1 agonist inactive, RXFP1 antagonist inactive and gsp ag inactive.
`NC(=O)SCC(=O)Nc1ccc(Cl)c(Cl)c1` gave Akt phos inh inactive, TSHR antag inactive, gsp antag inactive, RXFP1 agonist inactive, RXFP1 antagonist -71 and gsp ag inactive.
Cc1nn(Cc2nc(-c3cccs3)no2)c(C)c1Br was read as Akt phos inh inactive, TSHR antag -72, gsp antag inactive, RXFP1 agonist inactive, RXFP1 antagonist inactive and gsp ag inactive.
For Cc1ccc(SCC(=O)Nc2cc([N+](=O)[O-])ccc2O)cc1 the results were Akt phos inh inactive, TSHR antag inactive, gsp antag 50.1µM, RXFP1 agonist inactive, RXFP1 antagonist inactive and gsp ag inactive[15.4 µM].
For COC(=O)c1ccc(CSc2nc3ccncc3n2Cc2ccc(F)cc2)cc1 the results were RXFP1 agonist inactive and RXFP1 antagonist inactive.
O=C1/C(=C/c2ccccn2)SC(=S)N1Nc1ncc(C(F)(F)F)cc1Cl was read as Akt phos inh inactive, gsp antag inconclusive, RXFP1 antagonist -72 and gsp ag inactive.
For CCn1c(Cl)c(C=O)s/c1=N\S(=O)(=O)c1ccccc1 the results were Akt phos inh inactive, TSHR antag -98.0, gsp antag inactive, RXFP1 agonist inactive, RXFP1 antagonist -86.5 and gsp ag inconclusive.
Screening Cc1cccc(NC(=O)c2ccccc2OCC(=O)c2ccccc2)c1 returned Akt phos inh inactive, TSHR antag inactive, gsp antag inactive, RXFP1 agonist inactive, RXFP1 antagonist inactive and gsp ag inactive.
`CCn1c(N2CCN(S(=O)(=O)c3ccc(Cl)cc3)CC2)nc2ccccc21` gave Akt phos inh inactive, TSHR antag inactive, gsp antag 32µM, RXFP1 agonist inactive, RXFP1 antagonist inactive and gsp ag inactive[15.4 µM].
`COC(=O)CN(c1ccc(C)c(Cl)c1)S(C)(=O)=O` gave Akt phos inh -90%, TSHR antag inactive, gsp antag inactive, RXFP1 agonist inactive, RXFP1 antagonist inactive and gsp ag inactive.
Screening O=[N+]([O-])c1cc([N+](=O)[O-])c2oc(-c3ccccc3)c(Br)c2c1O returned Akt phos inh inactive, TSHR antag inconclusive, gsp antag inactive, RXFP1 agonist inactive, RXFP1 antagonist -113 and gsp ag inactive.
Brc1ccc2c(c1)OCCOCCOc1cc(Br)ccc1OCCOCCOCCO2 was read as Akt phos inh inactive, TSHR antag inactive, gsp antag 50µM, RXFP1 agonist inactive, RXFP1 antagonist inactive and gsp ag inactive.
Screening COc1cccc(NC(=O)C2CCCN2C(=O)Nc2ccccc2)c1 (stereo unspecified) returned Akt phos inh inactive, TSHR antag inactive, gsp antag inactive, RXFP1 agonist inactive, RXFP1 antagonist inactive and gsp ag inactive[15.4 µM].
CCOc1ccccc1NC(=O)Cn1c(=O)n(Cc2ccco2)c(=O)c2ccc(C(=O)NC3CCCC3)cc21 was read as RXFP1 agonist inactive.
COc1ccc(-c2noc(N3CCC(C(=O)Nc4ccccc4OC)CC3)n2)cc1 was read as Akt phos inh inactive, TSHR antag inactive, gsp antag inconclusive, RXFP1 agonist inactive, RXFP1 antagonist inactive and gsp ag inactive.
For COc1cc(C2c3c(-c4ccccc4O)n[nH]c3C(=O)N2Cc2ccco2)ccc1OCC(C)C (stereo unspecified) the results were RXFP1 agonist inactive and RXFP1 antagonist -67.9.
For Clc1ccc(N2O[C@H]3C=C[C@@H]2C3)nc1 the results were Akt phos inh inactive.
c1ccc(-c2csc(NNC3=NCCCCC3)n2)cc1 was read as Akt phos inh inactive, TSHR antag inactive, gsp antag inactive, RXFP1 agonist inactive, RXFP1 antagonist inactive and gsp ag inactive.
`O=C(NCc1ccncc1)C(=O)Nc1nc(C23CC4CC(CC(C4)C2)C3)cs1` gave Akt phos inh inactive, TSHR antag inactive, gsp antag 44.7µM, RXFP1 agonist inactive, RXFP1 antagonist inconclusive and gsp ag inactive.
Cc1cc(OCCSc2nnc(-c3cccs3)n2C)ccc1Cl was read as Akt phos inh inactive, TSHR antag inactive, gsp antag 35µM, RXFP1 agonist inactive, RXFP1 antagonist inactive and gsp ag inactive.
`CCOc1ccc(N(CC(=O)Nc2ccc(C)cc2)S(C)(=O)=O)cc1` gave Akt phos inh inactive, TSHR antag inactive, gsp antag inactive, RXFP1 agonist inactive, RXFP1 antagonist inactive and gsp ag inactive[15.4 µM].
For COc1ccccc1NC(=O)CSc1oc(-c2ccccc2)nc1S(=O)(=O)c1ccc(C)cc1 the results were RXFP1 agonist inactive and RXFP1 antagonist inactive.
`COc1cc2c(C(=O)N3CCN(C)CC3)c(C)n(-c3ccccc3)c2cc1Br` gave TSHR antag inactive, gsp antag inactive, RXFP1 agonist inactive, RXFP1 antagonist inactive and gsp ag inconclusive.

Source: PubChem
